# Results from PubChem BioAssay (NCI).
# Several values for one entry are separate records, joined by “and”; a condition that tells them apart may be missing. Identical values can stand only once. This is part of a sample that, as a whole, favours compounds with a hit. Of some 83,000 tested, about 20% had one in any assay.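 Activity criterion: percent growth below 10, measured after cells in 96-well plates were exposed to a single compound concentration for 48 hours.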 Activity calls are given as the source filed them.
# System: HL-60(TB) leukemia
# Assay: NCI-60 one-dose screen, 48 h (100 = growth as untreated, 0 = no growth, -100 = all killed)
# Conditions: 10 µM unless noted
row,Compound,growth
1,COc1ccc(CCN2C(=O)CSC2=S)cc1OC,62.4% (inactive)
2,CCCCCCCCCC(=O)NC(C)(C)C(=O)N1CCC[C@H]1C(=O)N[C@@H](CC(C)C)C(=O)N[C@@](C)(CC)C(=O)N[C@@H](CCC(N)=O)C(=O)N[C@H](CCC(N)=O)C(=O)NC(C)(C)C(=O)NC(C)(C)C(=O)N[C@@H](CCC(N)=O)C(=O)N[C@H](CC(C)C)C(=O)N[C@H](CO)CC(C)C,-76.7% (active) and -39.4% (active)
3,Cn1cc(-c2nn3cc(-c4ccncc4)nc3s2)c2cc(Cl)ccc21,-16% (active)
4,CC(=O)c1cc(C(=O)c2ccc(Br)cc2)n2cc(C)cc(C)c12,83.3% (inactive)
